High-throughput results deposited in PubChem by National Center for Advancing Translational Sciences (NCATS).
Rows were chosen to be rich in hits. Some 10% of all compounds tested hit in one or more screens of this group.
Gal4-VP16 FLuc = VP16 counterscreen qHTS for inhibitors of ROR gamma transcriptional activity; Drosophila S2 Gal4-VP16 UAS-luciferase, luminescence, 20 h; Potency, µM (series often up to 53.6 µM), actives largely listed as inhibitors; actives 3.5% (n = 310,000); AID 2546, 2010;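 also: Gal4-VP16 expression switched on by copper sulfate through the metallothionein promoter; nearly all actives have a fitted effect of over 50% in size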
KB-V1 cytotox = qHTS assay for MDR1-selective chemotherapeutics: Primary screen using the drug-selected MDR subline cells KB-V1 | KB-V1 MDR cells viability, CellTiter-Glo, 72 h | Potency, µM (top dose mostly 46.1 µM), hits mostly cytotoxic | actives 3.4% (n = 400,000) | AID 1347076, 2019; also: nearly all actives have a fitted effect of over 60% in size
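In this primary screen, KB-V1 cells overexpressing P-gp are incubated with library compounds (lowest to highest concentration) for 72 h at 37 degrees C before a luminescent ATP viability read.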
SW480 rerep = A quantitative high throughput screen for small molecules that induce DNA re-replication in SW480 colon adenocarcinoma cells; SW480 DNA re-replication, Hoechst DNA content imaging, 48 h; AID 624297, 2012; actives 1.8% (n = 340,000); Potency, µM (doses to about 46.1 µM), actives largely listed as activators; also: nearly all actives have a fitted effect of over 55% in size
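DNA re-replication was detected as more nuclei of elevated Hoechst intensity after 48 hr exposure to compound (23 nL pinned per well of 250 cells).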
KB-3-1 cytotox = qHTS assay for MDR1-selective chemotherapeutics: Primary screen using the parental adenocarcinoma cell KB-3-1. Potency, µM (highest dose often 46.1 µM), actives largely listed as cytotoxic. actives 1.4% (n = 400,000). KB-3-1 viability, CellTiter-Glo ATP luminescence, 72 h; also: nearly all actives have a fitted effect of over 60% in size
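Cytotoxicity measured as CellTiter-Glo luminescence after 72 h at 37 C. Compound titrations were pinned onto drug-naive KB-3-1 parental adenocarcinoma cells grown in DMEM with 10% FBS, and normalized data fitted to concentration-response curves.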
RORgamma inh = qHTS for inhibitors of ROR gamma transcriptional activity; Nuclear receptor ROR-gamma (Mus musculus), P51450; Drosophila S2 Gal4-RORgamma UAS-luciferase reporter, 20 h; Potency, µM (doses to about 53.6 µM), actives largely listed as inhibitors; actives 5.4% (n = 310,000); also: nearly all actives have a fitted effect of over 60% in size
Target sequence (P51450 whole entry, looked up, the tested form may be a part): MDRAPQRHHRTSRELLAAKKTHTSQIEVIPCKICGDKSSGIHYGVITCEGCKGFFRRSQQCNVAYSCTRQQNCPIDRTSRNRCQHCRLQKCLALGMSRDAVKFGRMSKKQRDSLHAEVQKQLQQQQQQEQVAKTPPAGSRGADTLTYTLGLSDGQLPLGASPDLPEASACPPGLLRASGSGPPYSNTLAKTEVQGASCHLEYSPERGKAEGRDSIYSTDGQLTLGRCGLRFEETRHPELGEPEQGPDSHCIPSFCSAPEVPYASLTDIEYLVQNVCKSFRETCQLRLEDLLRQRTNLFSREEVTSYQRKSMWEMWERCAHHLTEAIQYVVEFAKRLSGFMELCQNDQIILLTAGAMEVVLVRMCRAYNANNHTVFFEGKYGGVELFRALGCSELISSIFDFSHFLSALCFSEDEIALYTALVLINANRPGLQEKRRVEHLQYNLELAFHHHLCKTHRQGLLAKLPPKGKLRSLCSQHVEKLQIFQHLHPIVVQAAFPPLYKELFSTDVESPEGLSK
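Using a luciferase readout, inhibitors were identified by reduced reporter activity in Drosophila cells coexpressing a copper-inducible Gal4–ROR gamma fusion and UAS-driven Photinus luciferase, incubated 20 hr after 700 uM copper sulfate.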
MCF10A rereplic = A quantitative high throughput screen for small molecules that induce DNA re-replication in MCF 10a normal breast cells | MCF 10A DNA re-replication, Hoechst nuclear intensity, 48 h | Potency, µM (doses to about 46.1 µM), usual class: activators | actives 2.9% (n = 350,000) | AID 624296, 2012; also: nearly all actives have a fitted effect of over 50% in size
Hits are given with their value; [ ] = another dose, or the depositor's remark. Calls follow the shape of the dose curve; as a rule, active = well fitted curve in the direction sought with a large enough effect; inconclusive = small, poorly fitted or top-dose-only effect, or another doubt; inactive = no such curve, though single readings can be large; an effect the other way counts as inactive or inconclusive.

Screening Cc1ccc(C(=O)Oc2ccccc2N2C(=O)C3CCC(C)CC3C2=O)cc1 (centres undefined) returned Gal4-VP16 FLuc inactive, KB-V1 cytotox inactive, SW480 rerep inactive, KB-3-1 cytotox inactive, RORgamma inh inactive and MCF10A rereplic inactive.
For O=C(Nc1nncs1)C(Sc1ccccc1)c1ccccc1 (centres undefined) the results were Gal4-VP16 FLuc inactive, KB-V1 cytotox 21µM, SW480 rerep inactive, KB-3-1 cytotox inactive, RORgamma inh 11µM and MCF10A rereplic inactive.
CC1(C)CC(=O)C2=C(C1)NC(=O)CC2 was read as KB-V1 cytotox inactive and KB-3-1 cytotox inactive.
For On1c(-c2ccc(Cl)cc2)nc2ccccc21 the results were Gal4-VP16 FLuc inconclusive, KB-V1 cytotox inactive, SW480 rerep inactive, KB-3-1 cytotox inactive, RORgamma inh inconclusive and MCF10A rereplic inactive.
`CN(C)c1ccc(/C=C(\C#N)c2ccccc2)cc1` gave Gal4-VP16 FLuc inactive, KB-V1 cytotox inconclusive, SW480 rerep 3.66µM, KB-3-1 cytotox inconclusive, RORgamma inh inactive and MCF10A rereplic 3.66µM.
For CC(C)=CCC/C(C)=C/CO/N=C1/C[C@@H](O)[C@@H](O)[C@@H]2[C@@H]3C(=O)N(c4cccc(Oc5ccccc5)c4)C(=O)[C@H]3CC[C@@H]12 the results were Gal4-VP16 FLuc inactive[10 µM] and RORgamma inh inactive[10 µM].
COc1cc(OC)cc(C(=O)NNC(=O)c2ccc3c(c2)OCCO3)c1 was read as SW480 rerep inactive and MCF10A rereplic inactive.
For CCC(=O)N(CCC(c1ccccc1)c1ccco1)Cc1cccs1 (centres undefined) the results were Gal4-VP16 FLuc inactive, KB-V1 cytotox inconclusive, SW480 rerep inactive, KB-3-1 cytotox inactive, RORgamma inh inactive and MCF10A rereplic 11µM.
For Cn1c(=O)n(C)c2cc(NS(=O)(=O)c3ccc4c(c3)CCCC4)ccc21 the results were Gal4-VP16 FLuc inconclusive, KB-V1 cytotox 9.2µM, SW480 rerep inactive, KB-3-1 cytotox 18µM, RORgamma inh inconclusive and MCF10A rereplic 23µM.
For Cc1cnc(C(=O)Nc2ccccc2-c2ccc(C)o2)cn1 the results were Gal4-VP16 FLuc inconclusive, KB-V1 cytotox inactive, SW480 rerep inactive, KB-3-1 cytotox inactive, RORgamma inh 7.1µM and MCF10A rereplic inconclusive.
For Cc1oc2ncn(C)c(=O)c2c1C(=O)Nc1ccc(F)cc1 the results were KB-V1 cytotox inactive and KB-3-1 cytotox inactive.
Screening CCN1C(=O)[C@H]2[C@@H](c3ccc(-c4cccc(Cl)c4)c(OC)c3)N3CCCC[C@@]3(C(=O)OC)[C@H]2C1=O returned KB-V1 cytotox 21µM, SW480 rerep inactive, KB-3-1 cytotox inactive and MCF10A rereplic inactive.
CC(C)C[C@H]1CN(CCCC[C@H]2CNC(=O)C(=O)N2CC2CCCCC2)C(=O)C(=O)N1CC1CCCCC1 was read as KB-V1 cytotox inactive and KB-3-1 cytotox inactive.
For COc1ccc(NC(=O)CN2C(=O)CCn3nc(-c4cccn4C)cc32)cc1 the results were KB-V1 cytotox inactive and KB-3-1 cytotox inactive.
For O=C1C=C(c2ccc3[nH]ccc3c2)C[C@@H](c2ccc(Cl)cc2)C1 the results were KB-V1 cytotox inactive, SW480 rerep inactive, KB-3-1 cytotox inactive and MCF10A rereplic 10µM.
Screening COc1ccc2c(c1)/C(=C\c1cccc(/C=C3/C(=O)Nc4ccc(OC)cc43)n1)C(=O)N2 returned KB-V1 cytotox inactive, SW480 rerep 2.9µM, KB-3-1 cytotox 1.8µM and MCF10A rereplic inconclusive.
`Cc1ccc(-c2ccc(/C=N/NC(=O)CN3CCCC3)o2)cc1Cl` gave Gal4-VP16 FLuc inactive, KB-V1 cytotox inactive, SW480 rerep inactive, KB-3-1 cytotox inactive, RORgamma inh 11µM and MCF10A rereplic inactive.
